Screening results: PubChem BioAssay, several laboratories
This is a sample that favours compounds with a hit; in the whole collection about 3.6% have one here.
Mdm2 MdmX PPI = inhibitors of human Mdm2/MdmX interaction | SaOS-2 split-luciferase Mdm2/MdmX complementation, luminescence | inhibition, % at 8 µM | actives 3% (n = 330,000) | AID 485346;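 active = inhibition of at least 50% at 8 µM in the primary screen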
CF NFkB inh = inhibitors of cystic fibrosis induced NF-kB; KKLEB NF-kB-GFP reporter, PAF-induced, GFP fluorescence overnight; inhibition, % at 5 µM; actives 0.86% (n = 360,000); AID 588850;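 active = at least 50% inhibition at 5 µM, scaled per plate between neutral and stimulator controls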;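 note: PAF is a Pseudomonas aeruginosa culture filtrate used as stimulus; plate controls were PAF-stimulated DMSO wells for no effect and unstimulated DMSO wells for full effect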
Peg3 promoter = reduces Peg3 promoter-driven luciferase expression in HeLa; HeLa PEG-Prom luciferase reporter, luminescence, overnight; inhibition, % at 20 µM; actives 1.7% (n = 360,000); AID 588405;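 active = inhibition of at least 50% at 20 µM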
KKLEB cytotox = reduces viability of KKLEB cystic fibrosis airway cells; activity change (cytotoxicity), % at 5 µM; actives 0.36% (n = 360,000); KKLEB CF airway cells viability, ATPlite luminescence, overnight; hits give low values; cells stimulated with P. aeruginosa culture filtrate;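 active = corrected activity change at or below -50% at 5 µM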
HSP90 inh = HSP90 refolding inhibition in rabbit reticulocyte lysate; actives 0.91% (n = 290,000); luciferase refolding luminescence, 3 h; inhibition, % at 5.6 µM;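 active = inhibition above the screen-wide mean plus 3 SD, computed separately per campaign, cut at about 16% in these data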;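 note: 0% = DMSO wells and 100% = 60 µM geldanamycin wells; inhibitors lower the luminescence because luciferase stays unfolded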
LGR2 inh = inhibitors of bursicon-induced Drosophila LGR2 receptor cAMP signaling; HEK293 LGR2, CRE-luciferase, bursicon-stimulated, 4 h; inhibition, % at 9.99 µM; actives 0.35% (n = 380,000);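 active = drop in luminescence signal, shown as inhibition above about 50% in the replicate tests, limit read from the data, passing the limit was not always enough; inconclusive = probably only some replicates passing the limit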;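 note: agonist challenge used bursicon conditioned medium at about half maximal strength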
HSP90 inh confirm = HSP90 inhibition, confirmation assay; shares compounds with HSP90 inh; rabbit reticulocyte lysate, luciferase refolding luminescence, 3 h; inhibition, % at 5.9 µM; actives 64% (n = 2,300); AID 1846; in the data active = inhibition above about 18%;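 note: 0% = vehicle wells and 100% = reference inhibitor wells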
FLuc counter = firefly luciferase inhibition, HSP90 counter-screen; actives 48% (n = 2,300); purified native firefly luciferase, luminescence; inhibition, % at 5.9 µM; AID 1847; shares compounds with HSP90 inh;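 active = inhibition above the mean inhibition of all tested sample wells plus 3 SD, cut at about 10% in these data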;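 note: 0% = DMSO with luciferase and 100% = wells lacking luciferase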
Target sequence (P08659 whole entry, looked up): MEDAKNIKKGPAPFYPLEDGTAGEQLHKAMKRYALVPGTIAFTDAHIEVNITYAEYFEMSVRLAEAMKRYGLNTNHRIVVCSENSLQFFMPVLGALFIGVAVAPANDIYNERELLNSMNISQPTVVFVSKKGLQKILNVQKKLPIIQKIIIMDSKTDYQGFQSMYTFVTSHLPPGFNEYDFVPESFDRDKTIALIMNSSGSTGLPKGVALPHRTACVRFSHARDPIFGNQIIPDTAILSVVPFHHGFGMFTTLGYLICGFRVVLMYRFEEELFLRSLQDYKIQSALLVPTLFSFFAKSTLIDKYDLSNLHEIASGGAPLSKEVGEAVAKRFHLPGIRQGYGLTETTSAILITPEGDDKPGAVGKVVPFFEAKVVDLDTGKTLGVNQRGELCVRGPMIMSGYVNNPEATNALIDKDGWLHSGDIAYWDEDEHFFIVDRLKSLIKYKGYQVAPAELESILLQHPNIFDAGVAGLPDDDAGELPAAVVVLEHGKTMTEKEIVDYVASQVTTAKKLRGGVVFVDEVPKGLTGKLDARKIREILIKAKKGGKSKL
The depositor's hits bear a star.

Results for O=C(Nc1ccc2c(c1)OCO2)N[C@@H]1CC[C@H](CCNC(=O)C2CCCCC2)O[C@H]1CO ?
LGR2 inh: 18

How did Cn1c2ccccc2c(=O)n2c(=O)c3ccccc3cc12 do in these assays?
Mdm2 MdmX PPI: 8; HSP90 inh: 19*; HSP90 inh confirm: 23*; FLuc counter: -1

Results for CCc1ccc(C2=NN(C(=O)OC)C(O)(C(F)(F)F)C2)cc1 (configuration not stated) ?
Mdm2 MdmX PPI: -45; CF NFkB inh: 16; Peg3 promoter: -106; KKLEB cytotox: -12; HSP90 inh: 40*; LGR2 inh: -19; HSP90 inh confirm: 64*; FLuc counter: 49*

How did CSc1ccc(/C=N/Nc2cccc(C(=O)O)c2)cc1 do in these assays?
CF NFkB inh: 1; Peg3 promoter: 68*; KKLEB cytotox: 7; HSP90 inh: 25*; HSP90 inh confirm: 86*; FLuc counter: 84*

How did O=C(C[C@@H]1CC[C@H]2[C@@H](COC[C@@H](O)CN2Cc2cccc(Cl)c2)O1)NCc1cccc(F)c1 do in these assays?
LGR2 inh: 38

What do the screens show for `O=C1N/C(=C\c2nc3ccccc3s2)c2ccccc21`?
Mdm2 MdmX PPI: 11; HSP90 inh: 21*; HSP90 inh confirm: 53*; FLuc counter: 25*

How did N#CCCN(Cc1cccnc1)C(=S)NCc1ccco1 do in these assays?
Mdm2 MdmX PPI: 6; CF NFkB inh: 20; Peg3 promoter: 11; KKLEB cytotox: -12; HSP90 inh: 61*; LGR2 inh: -9; HSP90 inh confirm: 4; FLuc counter: 1

Results for O=C(CNS(=O)(=O)c1ccccc1)OCC(=O)c1ccccc1Cl ?
Mdm2 MdmX PPI: 11; CF NFkB inh: 17; Peg3 promoter: 15; KKLEB cytotox: 3; HSP90 inh: 22*; LGR2 inh: -10; HSP90 inh confirm: -6; FLuc counter: -13

Results for COC(=O)c1ccc2nc(NC(=O)C3CC3)sc2c1 ?
Mdm2 MdmX PPI: -40; CF NFkB inh: 4; Peg3 promoter: -221; KKLEB cytotox: -24; HSP90 inh: 39*; LGR2 inh: -59; HSP90 inh confirm: 57*; FLuc counter: -20

Results for Fc1cccc(/C=N/Nc2nncc3ccccc23)c1 ?
Mdm2 MdmX PPI: -241; CF NFkB inh: -16; Peg3 promoter: -104; KKLEB cytotox: -40; HSP90 inh: 29*; LGR2 inh: 12; HSP90 inh confirm: 51*; FLuc counter: 41*

Results for CCN(CC)S(=O)(=O)c1ccc(C)c(NC(=O)CN(C)C)c1 ?
Mdm2 MdmX PPI: 8; CF NFkB inh: -12; Peg3 promoter: -8; KKLEB cytotox: 1; HSP90 inh: 49*; LGR2 inh: -10; HSP90 inh confirm: -4; FLuc counter: -5

Results for CCOc1ccc(OCc2cccc(C(=O)N3CCCCCC3)c2)cc1 ?
Mdm2 MdmX PPI: -13; CF NFkB inh: 10; Peg3 promoter: -86; KKLEB cytotox: -7; HSP90 inh: 28*; LGR2 inh: 46; HSP90 inh confirm: 56*; FLuc counter: 52*

What do the screens show for `C[C@@H]1CN([C@H](C)CO)S(=O)(=O)c2ccc(-c3ccc(F)cc3)cc2O[C@@H]1CN(C)CC1CC1`?
LGR2 inh: 12

Results for CCC(=O)Nc1cccc(-c2ccc(N3CCC(C)CC3)nn2)c1 ?
Mdm2 MdmX PPI: -53; CF NFkB inh: 8; Peg3 promoter: -124; KKLEB cytotox: -55*; HSP90 inh: 33*; LGR2 inh: inconclusive; HSP90 inh confirm: 66*; FLuc counter: 45*

What do the screens show for `COc1ccc2c3c(n(C)c2c1)[C@H](CO)N(C(=O)C1CCOCC1)CC31CCN(C(=O)Nc2cccc(F)c2)CC1`?
LGR2 inh: -6

Results for COCCn1c(C)cc(C(=O)COC(=O)C23CC4CC(CC(O)(C4)C2)C3)c1C ?
Mdm2 MdmX PPI: 46; CF NFkB inh: 21; Peg3 promoter: -87; KKLEB cytotox: -2; HSP90 inh: 35*; HSP90 inh confirm: 46*; FLuc counter: 33*

How did CC(C)(C)c1ccc(C(=O)Nc2ccc(CC(=O)O)cc2)o1 do in these assays?
Mdm2 MdmX PPI: 27; CF NFkB inh: 11; Peg3 promoter: 41; KKLEB cytotox: -2; HSP90 inh: 22*; LGR2 inh: -7; HSP90 inh confirm: 23*; FLuc counter: -30

What do the screens show for `COc1ccc(C(=O)NCCn2ccc3ccccc32)cc1`?
Mdm2 MdmX PPI: -66; CF NFkB inh: -9; Peg3 promoter: -168; KKLEB cytotox: 8; HSP90 inh: 60*; LGR2 inh: -50; HSP90 inh confirm: 22*; FLuc counter: -12

How did CCOC(=O)N1CCC(=NNc2nc3ccccc3s2)CC1 do in these assays?
Mdm2 MdmX PPI: -19; CF NFkB inh: 2; Peg3 promoter: -204; KKLEB cytotox: 11; HSP90 inh: 26*; LGR2 inh: -51; HSP90 inh confirm: 2; FLuc counter: -8

Results for Cc1ccc(-c2nc3ccccc3s2)cc1S(=O)(=O)N1CCCC1 ?
Mdm2 MdmX PPI: -11; CF NFkB inh: 3; Peg3 promoter: -65; KKLEB cytotox: 0; HSP90 inh: 2; LGR2 inh: -40

What do the screens show for `CCOC(=O)Cn1nc(C)n(-c2ccc(C(C)(C)C)cc2)c1=O`?
Mdm2 MdmX PPI: -22; CF NFkB inh: 8; Peg3 promoter: -9; KKLEB cytotox: -2; HSP90 inh: 17*; HSP90 inh confirm: 3; FLuc counter: -4

What do the screens show for `Oc1c(C=Nc2ccc(Cl)cn2)sc2ccccc12`?
Mdm2 MdmX PPI: -172; CF NFkB inh: -26; Peg3 promoter: -80; KKLEB cytotox: -8; HSP90 inh: 24*; LGR2 inh: -18; HSP90 inh confirm: 42*; FLuc counter: 18*
